The target in assay [1] is Retinoic acid receptor RXR-alpha (Homo sapiens) (UniProt P19793). The experiment in a line: ATG_RXRa_TRANS: Attagene TRANS-FACTORIAL HepG2 Assay for human Retinoid X Receptor alpha (RXRa) (AID 2283012; active = hit-call score of the fitted dose curve at least 0.9, where 1 is the maximum). The method in brief: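 Chimeric NR-GAL4 trans-activation in HepG2, 24 h treatment; reporter transcripts quantified by fluorescence on capillary electrophoresis, analysed for upward change from DMSO.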

Assay [2] has as its target human Vitamin D Receptor (VDR), VDR (gene 7421) (UniProt P11473). Briefly: ATG_VDR_TRANS: Attagene TRANS-FACTORIAL HepG2 Assay for human Vitamin D Receptor (VDR) (AID 2283022; active = hit-call score of the fitted dose curve at least 0.9, where 1 is the maximum). In a few lines: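 Fluorescence of labelled reporter cDNA fragments, resolved by capillary electrophoresis, gives mRNA induction after 24 h treatment of HepG2 cells carrying transfected Gal4-fusion reporter units. Activity is fitted in the positive direction with DMSO as baseline.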

Read-out in assay [3]: E-selectin (Homo sapiens) (UniProt P16581)
The experiment in a line: BSK_3C_Eselectin: BioMAP Diversity Plus: 3C Assay for Eselectin Biomarker Activity (AID 2283015).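 Note: cell surface E-selectin protein quantified by ELISA 24 h after dosing.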 Particulars: primary human endothelial cells (HUVEC); actives raise or lower the signal. In a few lines:
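Human vascular endothelium from umbilical vein is exposed to test chemicals for 24 h. E-selectin levels are read by ELISA and compared with DMSO controls.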

Read-out in assay [4]: Interleukin-1 alpha (IL1a), IL1A (gene 3552)
The experiment in a line: BSK_BE3C_IL1a: BioMAP Diversity Plus: BE3C Assay for Interleukin-1 alpha (IL1a) Biomarker Activity (AID 2283016). Particulars: primary human bronchial epithelial cells; actives raise or lower the signal. In a few lines:
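Measured in human lung primary bronchial epithelial cells: IL-1a by ELISA at 24 h after dosing, with bidirectional fitting against DMSO.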

Read-out in assay [5]: Monocyte Chemoattractant Protein-1 (MCP1), CCL2 (gene 6347)
Briefly: BSK_3C_MCP1: BioMAP Diversity Plus: 3C Assay for Monocyte Chemoattractant Protein-1 (MCP1) Biomarker Activity (AID 2283017). Particulars: primary human endothelial cells (HUVEC); actives raise or lower the signal. In a few lines:
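Endothelial cells from human umbilical vein are dosed with chemical, cultured 24 h, then assayed for MCP-1 by ELISA; both increases and decreases are modelled against DMSO controls.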

Read-out in assay [6]: Monocyte Chemoattractant Protein-1 (MCP1), CCL2 (gene 6347)
The experiment in a line: BSK_4H_MCP1: BioMAP Diversity Plus: 4H Assay for Monocyte Chemoattractant Protein-1 (MCP1) Biomarker Activity (AID 2283018). Particulars: primary human endothelial cells (HUVEC); actives raise or lower the signal. In a few lines:
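Primary human umbilical vein endothelium is exposed to chemical for 24 h before MCP-1 is assayed by ELISA. Concentration-response fitted bidirectionally relative to DMSO.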

Read-out in assay [7]: Interleukin-8 (IL8), CXCL8 (gene 3576)
Briefly: BSK_3C_IL8: BioMAP Diversity Plus: 3C Assay for Interleukin-8 (IL8) Biomarker Activity (AID 2283020). Particulars: primary human endothelial cells (HUVEC); actives raise or lower the signal. In a few lines: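 Using DMSO-treated wells as the baseline, bidirectional curve fitting was applied to ELISA-measured IL-8 from human umbilical vein endothelial cultures sampled 24 h after compound addition.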

Read-out in assay [8]: Monokine induced gamma interferon (MIG), CXCL9 (gene 4283)
The experiment in a line: BSK_3C_MIG: BioMAP Diversity Plus: 3C Assay for Monokine induced gamma interferon (MIG) Biomarker Activity (AID 2283021). Particulars: primary human endothelial cells (HUVEC); actives raise or lower the signal. In a few lines:
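ELISA-measured MIG in dosed HUVEC 3C cultures at 24 h, analysed by bidirectional fitting with DMSO defining baseline activity.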

A short description of assay [9]: BSK_3C_SRB: Viability Assessment in the BioMAP Diversity Plus: 3C Assay (AID 2283023).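 Note: fitted both ways against DMSO so a hit may be signal rise or drop.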 Particulars: primary human endothelial cells (HUVEC). The method in brief: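 Cells were dosed with chemical, cultured 24 h, fixed with 10% TCA, stained with 0.1% SRB and read at 560 nm. Human umbilical vein endothelium was used; DMSO served as negative control and baseline.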
Read-out in assay [10]: Matrix Metallopeptidase 1 (MMP1), MMP1 (gene 4312)
The experiment in a line: BSK_BE3C_MMP1: BioMAP Diversity Plus: BE3C Assay for Matrix Metallopeptidase 1 (MMP1) Biomarker Activity (AID 2283024). Particulars: primary human bronchial epithelial cells; actives raise or lower the signal. The method in brief: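 In this multiplexed primary-cell system, human bronchial epithelium received chemicals for 24 h before an ELISA for MMP1. Values reflect bidirectional fits normalised to the DMSO baseline.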

The nature of assay [11]: BSK_3C_Vis: BioMAP Diversity Plus: 3C Assay for Morphology Visualization (AID 2283025).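 For AC50: light microscopy image of cell morphology used as background control.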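 Note: fitted both ways so gain or loss versus DMSO counts.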 Particulars: primary human endothelial cells (HUVEC). In a few lines: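 Light-microscopy morphology readout, 24 h exposure, human primary umbilical vein endothelium; analysed relative to DMSO with bidirectional fitting.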
Read-out in assay [12]: Pselectin, SELP (gene 6403)
The experiment in a line: BSK_4H_Pselectin: BioMAP Diversity Plus: 4H Assay for Pselectin Biomarker Activity (AID 2283026). Particulars: primary human endothelial cells (HUVEC); actives raise or lower the signal. The method in brief:
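Bidirectional fits against DMSO gave the endpoint. Cells: primary human umbilical vein endothelium, chemical-treated for 24 h before ELISA detection of P-selectin.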

A short description of assay [13]: BSK_4H_SRB: Viability Assessment in the BioMAP Diversity Plus: 4H Assay (AID 2283027).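 For AC50: curves fitted both ways versus DMSO so AC50 may be loss or gain.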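 Note: cells exposed to compound for 24 h before staining.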 Particulars: primary human endothelial cells (HUVEC). The method in brief: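 Cytotoxicity read-out in primary human endothelial cells: after 24 h compound exposure, cells were TCA-fixed (10%), stained with 0.1% SRB and absorbance taken at 560 nm. Values fitted in both directions relative to DMSO.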

Read-out in assay [14]: Thrombomodulin, THBD (gene 7056)
The experiment in a line: BSK_3C_Thrombomodulin: BioMAP Diversity Plus: 3C Assay for Thrombomodulin Biomarker Activity (AID 2283029). Particulars: primary human endothelial cells (HUVEC); actives raise or lower the signal. The method in brief:
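In a multiplexed primary-cell system, human umbilical vein endothelium received chemical and was assayed 24 h later for thrombomodulin by ELISA. Parallel cultures were SRB-stained (0.1% SRB after 10% TCA fixation, read at 560 nm) to flag cytotoxicity.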

Read-out in assay [15]: Urokinase-type plasminogen activator receptor (uPAR), PLAUR (gene 5329)
Briefly: BSK_4H_uPAR: BioMAP Diversity Plus: 4H Assay for Urokinase-type plasminogen activator receptor (uPAR) Biomarker Activity (AID 2283030). Particulars: primary human endothelial cells (HUVEC); actives raise or lower the signal. The method in brief:
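Chemicals are dosed onto human vascular endothelial primary cells (umbilical vein). After 24 h, uPAR is read by ELISA. Gain or loss of signal is fitted relative to DMSO.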

Read-out in assay [16]: Vascular endothelial growth factor receptor 2 (Homo sapiens) (UniProt P35968)
The experiment in a line: BSK_4H_VEGFRII: BioMAP Diversity Plus: 4H Assay for Vascular endothelial growth factor receptor 2 (VEGFR2) Biomarker Activity (AID 2283031).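 For AC50: cell-surface VEGFR2 protein level quantified by ELISA.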 Particulars: primary human endothelial cells (HUVEC); actives raise or lower the signal. In a few lines:
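VEGFRII levels on human vascular endothelial primary cells were determined by ELISA at 24 hours post-dosing, with gain- or loss-of-signal fitted against DMSO controls.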

Assay [17] in a line: BSK_BE3C_SRB: Viability Assessment in the BioMAP Diversity Plus: BE3C Assay (AID 2283028). Particulars: primary human bronchial epithelial cells. In a few lines: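 Overt cytotoxicity was assessed as total protein in confluent human primary bronchial epithelial cultures 24 h after chemical addition, using 0.1% sulforhodamine B staining read at 560 nm.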
Read-out in assay [18]: Human Leukocyte Antigen - DR isotype (HLADR), HLA-DRA (gene 3122)
Briefly: BSK_3C_HLADR: BioMAP Diversity Plus: 3C Assay for Human Leukocyte Antigen - DR isotype (HLADR) Biomarker Activity (AID 2283019).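 For outcome: ELISA of cell-surface HLA-DR on HUVEC 24 h after dosing.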 Particulars: primary human endothelial cells (HUVEC); actives raise or lower the signal. In a few lines:
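Endothelial cells from human umbilical vein are treated with test chemical; after 24 h, HLA-DR levels are measured by ELISA. Data are fitted in both directions using DMSO as the baseline.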

Assay [19] deals with human Retinoid X Receptor beta (RXRb), RXRB (gene 6257) (UniProt P28702). The experiment in a line: ATG_RXRb_TRANS: Attagene TRANS-FACTORIAL HepG2 Assay for human Retinoid X Receptor beta (RXRb) (AID 2283013; active = hit-call score of the fitted dose curve at least 0.9, where 1 is the maximum). In a few lines:
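After a 24 h incubation with test chemical, transfected HepG2 cells carrying NR-Gal4 fusions and GAL4-UAS reporter transcription units yield RNA whose reporter cDNA is FAM-labelled, HpaI-cut and sized by capillary electrophoresis; increases over DMSO are scored.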

The target in assay [20] is human Thyroid Receptor alpha (THRa1), THRA (gene 7067) (UniProt P10827). The experiment in a line: ATG_THRa1_TRANS: Attagene TRANS-FACTORIAL HepG2 Assay for human Thyroid Receptor alpha (THRa1) (AID 2283014; active = hit-call score of the fitted dose curve at least 0.9, where 1 is the maximum). The method in brief: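 First, HepG2 cells receive multiple GAL4-UAS reporter units and the chimeric receptor. They are then dosed for 24 h, after which RNA is reverse-transcribed, amplified, labelled, HpaI-cut and sized by capillary electrophoresis; gain relative to DMSO is scored.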

Inconclusive results are not listed. Calls of active or inactive are those of the source. Rule for the calls, unless noted: active = hit-call score of the fitted dose curve at least 0.9, where 1 is the maximum; inactive = score below 0.9.

A word on the AC50: it is the concentration giving half of the maximal activity seen.

Sequence of E-selectin (Homo sapiens) (P16581 whole entry, looked up): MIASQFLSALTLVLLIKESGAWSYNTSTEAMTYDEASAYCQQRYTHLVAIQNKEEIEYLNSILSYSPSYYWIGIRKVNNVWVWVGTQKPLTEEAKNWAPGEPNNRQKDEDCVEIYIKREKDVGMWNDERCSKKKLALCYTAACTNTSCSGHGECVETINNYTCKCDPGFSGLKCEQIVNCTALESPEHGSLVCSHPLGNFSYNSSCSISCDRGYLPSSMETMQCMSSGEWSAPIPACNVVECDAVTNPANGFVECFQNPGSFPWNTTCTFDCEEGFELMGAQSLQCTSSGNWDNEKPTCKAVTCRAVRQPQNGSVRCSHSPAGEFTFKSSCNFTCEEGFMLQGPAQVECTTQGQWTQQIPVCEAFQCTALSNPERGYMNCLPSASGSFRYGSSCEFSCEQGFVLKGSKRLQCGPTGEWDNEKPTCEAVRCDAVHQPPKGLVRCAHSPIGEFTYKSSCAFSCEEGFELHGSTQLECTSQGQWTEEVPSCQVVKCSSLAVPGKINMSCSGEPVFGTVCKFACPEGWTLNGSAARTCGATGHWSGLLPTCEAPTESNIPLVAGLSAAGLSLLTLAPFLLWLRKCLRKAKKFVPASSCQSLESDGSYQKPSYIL
Sequence of human Vitamin D Receptor (VDR), VDR (gene 7421) (P11473 whole entry, looked up, the tested form may be a part): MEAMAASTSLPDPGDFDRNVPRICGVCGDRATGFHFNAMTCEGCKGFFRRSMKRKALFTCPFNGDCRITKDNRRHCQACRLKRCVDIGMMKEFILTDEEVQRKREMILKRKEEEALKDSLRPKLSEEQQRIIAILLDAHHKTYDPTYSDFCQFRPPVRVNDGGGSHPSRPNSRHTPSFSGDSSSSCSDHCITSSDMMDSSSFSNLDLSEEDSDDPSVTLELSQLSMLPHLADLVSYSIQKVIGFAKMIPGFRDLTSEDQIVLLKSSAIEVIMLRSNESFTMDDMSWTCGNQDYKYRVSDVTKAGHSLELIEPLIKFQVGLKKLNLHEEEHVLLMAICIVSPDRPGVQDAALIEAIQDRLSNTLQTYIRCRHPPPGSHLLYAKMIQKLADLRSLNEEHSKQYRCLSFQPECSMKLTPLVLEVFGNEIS
Sequence of Retinoic acid receptor RXR-alpha (Homo sapiens) (P19793 whole entry, looked up, the tested form may be a part): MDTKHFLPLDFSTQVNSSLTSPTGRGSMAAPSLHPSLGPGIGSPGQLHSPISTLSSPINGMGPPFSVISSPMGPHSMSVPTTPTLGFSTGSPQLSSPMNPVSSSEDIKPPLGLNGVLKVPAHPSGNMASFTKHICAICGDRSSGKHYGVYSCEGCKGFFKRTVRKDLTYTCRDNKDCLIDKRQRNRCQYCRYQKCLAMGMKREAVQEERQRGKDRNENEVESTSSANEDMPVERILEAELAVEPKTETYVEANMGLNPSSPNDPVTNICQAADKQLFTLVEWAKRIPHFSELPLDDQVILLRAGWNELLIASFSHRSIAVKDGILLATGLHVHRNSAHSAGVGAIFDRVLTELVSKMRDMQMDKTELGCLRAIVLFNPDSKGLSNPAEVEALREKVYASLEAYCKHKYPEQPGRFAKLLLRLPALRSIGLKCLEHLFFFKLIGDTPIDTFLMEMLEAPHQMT
Sequence of human Retinoid X Receptor beta (RXRb), RXRB (gene 6257) (P28702 whole entry, looked up, the tested form may be a part): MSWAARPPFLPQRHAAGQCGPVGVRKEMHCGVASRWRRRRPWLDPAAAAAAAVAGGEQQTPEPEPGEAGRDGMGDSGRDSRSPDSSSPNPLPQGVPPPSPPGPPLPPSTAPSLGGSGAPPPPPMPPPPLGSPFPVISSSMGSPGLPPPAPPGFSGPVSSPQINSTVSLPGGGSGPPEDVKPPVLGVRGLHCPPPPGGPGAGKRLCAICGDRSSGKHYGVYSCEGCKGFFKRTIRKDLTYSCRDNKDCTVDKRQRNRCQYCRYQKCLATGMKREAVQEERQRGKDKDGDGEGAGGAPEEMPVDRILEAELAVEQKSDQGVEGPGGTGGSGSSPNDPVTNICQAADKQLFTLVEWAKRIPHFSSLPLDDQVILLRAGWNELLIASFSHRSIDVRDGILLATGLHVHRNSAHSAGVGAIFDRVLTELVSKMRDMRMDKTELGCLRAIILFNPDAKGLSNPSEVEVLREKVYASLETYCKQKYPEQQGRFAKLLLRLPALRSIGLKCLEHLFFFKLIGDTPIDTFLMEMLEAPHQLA
Sequence of human Thyroid Receptor alpha (THRa1), THRA (gene 7067) (P10827 whole entry, looked up, the tested form may be a part): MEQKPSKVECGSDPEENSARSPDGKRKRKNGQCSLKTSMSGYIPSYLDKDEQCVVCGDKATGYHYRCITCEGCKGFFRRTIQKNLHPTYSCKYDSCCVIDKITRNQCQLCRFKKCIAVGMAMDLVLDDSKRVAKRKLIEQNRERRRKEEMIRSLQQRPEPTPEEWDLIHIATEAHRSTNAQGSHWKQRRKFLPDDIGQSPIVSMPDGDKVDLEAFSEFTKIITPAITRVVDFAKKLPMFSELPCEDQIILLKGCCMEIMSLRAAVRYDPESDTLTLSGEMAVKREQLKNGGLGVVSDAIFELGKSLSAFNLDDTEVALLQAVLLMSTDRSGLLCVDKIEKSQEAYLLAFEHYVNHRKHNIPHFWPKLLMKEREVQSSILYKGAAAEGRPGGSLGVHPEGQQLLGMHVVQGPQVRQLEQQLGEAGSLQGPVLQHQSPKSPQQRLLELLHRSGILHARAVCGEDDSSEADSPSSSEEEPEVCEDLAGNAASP

Turning to `COc1cc(/C=C/C(=O)CC(=O)/C=C/c2ccc(O)c(OC)c2)ccc1O`, the result in assay [1] and in assay [2] was inactive.

As for `Nc1ccc(S(=O)(=O)c2ccc(N)cc2)cc1`, the molecule was called inactive in assay [1], in assay [3], in assay [4], in assay [5], in assay [6] and in assay [7]. The result in assay [8], in assay [9], in [10], in [11], in assay [12] and in assay [13] was inactive. Further, the outcome in [14], in assay [15] and in [16] was inactive.

`CCCCc1ccc2c(n1)[C@@H](c1ccc(OC)cc1C[C@H](C)C(=O)O)[C@H](C(=O)O)[C@H]2c1ccc2c(c1)OCO2`: the molecule was called inactive in assay [1], in assay [3], in assay [4], in assay [5], in assay [6] and in assay [7]. Besides, the outcome in assay [8], in assay [9], in assay [10], in [11], in assay [12] and in assay [13] was inactive. The outcome in assay [17], in assay [14], in [15] and in [16] was inactive.

For the molecule `Cc1ccc(Cl)cc1`, the molecule was called inactive in assay [1], in [3], in assay [4], in [5], in assay [6] and in assay [18]. The outcome in assay [7], in assay [8], in assay [2], in assay [9], in assay [10] and in assay [11] was inactive. Moreover, the result in assay [12], in assay [13], in assay [17], in assay [14], in assay [15] and in [16] was inactive.

Turning to `CCc1c(C(=O)NN2CCCCC2)nn(-c2ccc(Cl)cc2Cl)c1-c1ccc(Br)cc1`, the result in [1], in [3], in [4], in [8], in assay [2] and in assay [10] was inactive. For the same molecule, the outcome in [17] and in assay [14] was inactive. Besides, the AC50 in assay [5] was 7.54 µM (active); in [6], 5.41 µM (active); in assay [18], 10.4 µM (active); in [7], 7.69 µM (active); in assay [9], 9.03 µM (active); in assay [11], 13.2 µM (active). The concentration at half-maximal activity (AC50) is 2.66 µM (active) in assay [12], 6.66 µM (active) in [13], 6.58 µM (active) in assay [15] and 9.41 µM (active) in assay [16].

On to `Cc1ccc(C)c(O)c1C`, for which the outcome in [19], in assay [20], in [3], in assay [4], in assay [5] and in assay [6] was inactive. In addition, the result in assay [18], in [7], in [8], in assay [2], in assay [9] and in assay [10] was inactive. The result in assay [11], in assay [12], in assay [13], in [14], in assay [15] and in assay [16] was inactive.

On to `O=c1[nH]cc(F)c(=O)[nH]1`, for which the molecule was classed as inactive in assay [1], in [19], in assay [3], in [4], in assay [5] and in assay [6]. Also, the result in assay [7], in [8], in [2], in assay [10], in assay [11] and in assay [12] was inactive. Besides, the outcome in assay [13], in assay [17], in [14] and in assay [16] was inactive. In addition, the AC50 in assay [9] is 20.4 µM (active).

On to `COCCOC[C@H](CC1(C(=O)NC2CCC(C(=O)O)CC2)CCCC1)C(=O)Oc1ccc2c(c1)CCC2` (stereo partly specified), for which the outcome in [1], in assay [3], in assay [4], in assay [5], in assay [6] and in assay [18] was inactive. For the same molecule, the outcome in assay [7], in assay [8], in assay [2], in assay [9], in assay [10] and in assay [11] was inactive. Also, the result in assay [12], in [13], in assay [14], in assay [15] and in assay [16] was inactive.
